40 compounds from PubChem BioAssay (NCATS) can be followed below.

Results filed as inconclusive are left out. Active and inactive are the calls of the source. Calls follow the shape of the dose curve; as a rule, active = well fitted inhibition curve with a large enough effect; inconclusive = small, poorly fitted or top-dose-only effect; inactive = flat fitted curve, though single readings scatter.
% is scaled to controls: 0 for no effect and ±100 for the full control effect.

Sequence of Calcium and integrin-binding protein 1 (Homo sapiens) (Q99828 whole entry, looked up): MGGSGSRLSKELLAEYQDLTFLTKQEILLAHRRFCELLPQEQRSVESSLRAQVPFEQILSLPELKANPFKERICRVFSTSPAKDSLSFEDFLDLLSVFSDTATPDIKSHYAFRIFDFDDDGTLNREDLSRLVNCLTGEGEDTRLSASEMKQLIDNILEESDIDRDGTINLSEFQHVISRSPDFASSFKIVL

The assay has as its target Calcium and integrin-binding protein 1 (Homo sapiens) (UniProt Q99828). The assay is described as follows: Primary qHTS for Identification of Calcium Integrin Binding Protein 1 (CIB1) Competitor (AID 1508620).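 Also: GST tagged CIB1 binding a fluorescein labelled alphaIIb integrin peptide tracer; top concentration of the series differs between compounds.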 As to conditions: CIB1-GST / FITC-alphaIIb peptide fluorescence polarization; series mostly up to 114 µM; activity change, negative = inhibition: at the top concentration. A digest of the protocol:
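Fluorescence polarization competition: CIB1-GST (1 uM final) preincubated with compound 15 min at room temperature, then FITC-labeled alphaIIb peptide (100 nM final) added for another 15 min. Polarization read at Ex 480/Em 540.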
A general note: qHTS replaces the single test concentration by a dilution series.
`COc1ccc(C(CC(=O)N2CC(C)CC(C)C2)c2c(O)cc(OC)cc2OC)cc1` (stereo not given): the “activity change, negative = inhibition” value was 4.16% [at 228 µM] (inactive).

For `O=C(CSc1nc2ccccc2[nH]1)N1CCOCC1`, the “activity change, negative = inhibition” value was -2.62% (inactive).

Consider `COc1ccc(C2Nc3ccccc3C(=O)N2Cc2ccccc2)cc1COc1ccc(NC(C)=O)cc1` (stereo not given), for which the “activity change, negative = inhibition” value was 0.591% (inactive).

As for `COc1cc(OC)cc(-c2nnc3n2N=C(c2ccccc2OC)CS3)c1`, the “activity change, negative = inhibition” value is -0.382% (inactive).

Take `Cc1cc2c(s1)c1cnn(Cc3ccccc3C)c(=O)c1n2C`: the “activity change, negative = inhibition” value is 8.01% (inactive).

With `COC(=O)c1ccccc1S(=O)(=O)Nc1cc(=O)c2ccccc2[nH]1`, the “activity change, negative = inhibition” value was -2.79% (inactive).

Take `CCOc1ccc(CCNC(=O)c2csc(Br)n2)cc1OCC`: the “activity change, negative = inhibition” value was 3.56% (inactive).

With `Cc1noc(-c2sc3c(c2-c2nc4ccccc4s2)CCNC3)n1`, the “activity change, negative = inhibition” value was -0.415% (inactive).

On to `COc1cccc(C(=O)NC2CCN(C#N)CC2)c1`, for which the “activity change, negative = inhibition” value is 0.127% (inactive).

As for `Cc1cc2c(s1)c1cnn(Cc3cc(F)c(F)cc3F)c(=O)c1n2C`, the “activity change, negative = inhibition” value was 4.26% (inactive).

With `Cc1cc(C)nc(NC(=S)N2CCN(c3cccc4cnccc34)CC2)c1`, the “activity change, negative = inhibition” value is -9.88% (inactive).

As for `Cn1c2cc(Br)sc2c2cnn(Cc3ccc(F)cc3F)c(=O)c21`, the “activity change, negative = inhibition” value was 5.2% (inactive).

On to `Nc1ncnc2c1ncn2[C@@H]1O[C@H](CN[S+](=O)([O-])NC(=O)c2cccc(-c3noc(-c4ccccc4F)n3)c2)[C@@H](O)[C@H]1O`, for which the “activity change, negative = inhibition” value is -9.64% (inactive).

For the compound `Cc1csc(CN(C)c2ncnc3ccc(-c4ccc5c(c4)OCO5)cc23)n1`, the “activity change, negative = inhibition” value is -1.61% (inactive).

As for `N#Cc1c(-c2cccc(O)c2)no[n+]1[O-]`, the “activity change, negative = inhibition” value is 0.79% (inactive).

Regarding `COc1ccc(C2=Nn3c(nnc3-c3cccc(OC)c3OC)SC2)c(OC)c1`, the “activity change, negative = inhibition” value is 1.79% (inactive).

As for `Cc1ccc(NC(=O)CN2C(=O)N/C(=C\c3cccn3-c3ccc(C(=O)NC#N)cc3)C2=O)cc1`, the “activity change, negative = inhibition” value is 8.03% (inactive).

Turning to `O=C1CCCC2=C1C(c1[nH]ncc1Cl)N=C(Nc1nc3cc(Cl)ccc3o1)N2` (stereo not given), the “activity change, negative = inhibition” value is -5.19% (inactive).

For `O=C1CCCC2=C1C1(CCCC1)N=C(Nc1nc3cc(-c4ccccc4)ccc3o1)N2`, the “activity change, negative = inhibition” value is -15.8% (inactive).

Take `Cc1ccc(OCCn2c(CCNC(=O)/C=C/c3ccccc3Br)nc3ccccc32)cc1`: the “activity change, negative = inhibition” value is 27.3% (inactive).

As for `O=C(COc1ccccc1Br)NCCc1nc2ccccc2[nH]1`, the “activity change, negative = inhibition” value was 1.94% (inactive).

With `CC(=O)c1ccc(-c2csc3ncnc(Sc4nnnn4C)c23)cc1`, the “activity change, negative = inhibition” value is 7.44% (inactive).

As to `CCCCN(C)C(=O)Cn1nc(-c2ccc(Cl)cc2)ccc1=O`, the “activity change, negative = inhibition” value was -3.75% (inactive).

Take `Cc1cccc(S(=O)(=O)N2CCN(S(=O)(=O)c3ccc4c(c3)OCCO4)CC2)c1`: the “activity change, negative = inhibition” value was -7.77% (inactive).

With `O=C(Nc1ccc(N2CCOCC2)nc1)c1cccs1`, the “activity change, negative = inhibition” value is -3.64% (inactive).

With `Cc1ccc(OCCn2c(CCNC(=O)c3ccccc3F)nc3ccccc32)cc1`, the “activity change, negative = inhibition” value was 5.6% (inactive).

Regarding `O=S(=O)(c1ccc2ccccc2c1)N1CCN(S(=O)(=O)c2c(F)cccc2F)CC1`, the “activity change, negative = inhibition” value was -1.01% (inactive).

As to `N#Cc1nc(Nc2ccc(C(F)(F)F)cc2)nc(NC2CCCC2)n1`, the “activity change, negative = inhibition” value was -0.681% (inactive).

In the case of `CC(C)(C)OC(=O)N1CCN(c2ccc(NCc3nnc(-c4ccc(C#N)cc4)o3)cc2)CC1`, the “activity change, negative = inhibition” value is -0.469% (inactive).

On to `N#CC1=C(Nc2nc3ccccc3o2)OC2=C(C(=O)CCC2)C1c1[nH]ncc1Cl` (stereo not given), for which the “activity change, negative = inhibition” value is -8.19% (inactive).

As to `O=C(Nc1cccc(Cc2ccccc2)c1)c1ccc(-c2cccc([N+](=O)[O-])c2)o1`, the “activity change, negative = inhibition” value was 3.13% (inactive).

On to `Cc1cc(CNc2ncnc3ccc(-c4ccc5c(c4)OCO5)cc23)c(C)o1`, for which the “activity change, negative = inhibition” value is -4.9% (inactive).

As for `COc1ccccc1-c1csc(N2CCC(C(N)=O)CC2)n1`, the “activity change, negative = inhibition” value is 4.41% (inactive).

Take `CC(C)c1ccccc1-c1ncc(F)c(NCc2ccc(-c3ccn[nH]3)cc2)n1`: the “activity change, negative = inhibition” value was -4.7% (inactive).

In the case of `O=S(=O)(NCC1CN(S(=O)(=O)c2ccc3c(c2)OCCO3)C1)c1c(F)cccc1F`, the “activity change, negative = inhibition” value is 0.53% (inactive).

On to `CCOC(=O)C1CCN(C(=O)C(C)(C)NC(=O)Nc2ccc(N(C)C)cc2)CC1`, for which the “activity change, negative = inhibition” value is -2.05% (inactive).

Regarding `CC(=O)c1ccc(N2CCN(C(=O)c3ccc4c(c3)CCC(=O)N4)CC2)cc1`, the “activity change, negative = inhibition” value was -3.27% (inactive).

Take `O=C1CCCC2=C1C(c1[nH]ncc1Cl)N=C(Nc1nc3cc(Br)ccc3o1)N2` (stereo not given): the “activity change, negative = inhibition” value is -12.4% (inactive).

In the case of `O=[N+]([O-])c1ccc([S+](=O)([O-])N2CCN([S+](=O)([O-])c3ccc4c(c3)OCCO4)CC2)c([N+](=O)[O-])c1`, the “activity change, negative = inhibition” value was -12.1% (inactive).

With `COc1ccc(NC(=O)c2cnn3c(C)cc(C)nc23)cc1Cl`, the “activity change, negative = inhibition” value was 1.15% (inactive).
